This is a sample that favours compounds with a hit; in the whole collection about 19% have one here.
RORgamma inh – blocks mouse ROR gamma transcriptional activity. Drosophila S2 Gal4-RORgamma UAS-luciferase reporter, 20 h. Potency, µM (top dose mostly 53.6 µM), for the others: top-dose activity change, negative = inhibition, actives largely listed as inhibitors. 310,000 tested, 5.4% active. AID 2551; further: nearly all actives have a fitted effect of over 60% in size
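Using a luciferase readout, inhibitors were identified by reduced reporter activity in Drosophila cells coexpressing a copper-inducible Gal4–ROR gamma fusion and UAS-driven Photinus luciferase, incubated 20 hr after 700 uM copper sulfate.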
TDP1 cell CPT – DT40-hTDP1 cell growth loss with CPT; chicken DT40 Tdp1-/-;hTDP1 cells + 20 nM CPT, ATP luminescence, 48 h; Potency, µM (top dose mostly 46.2 µM), for the others: at the highest dose activity change, negative = growth inhibition, usual class: inhibitors; 420,000 tested, 12% active; AID 686979; further: nearly all actives have a fitted effect of over 55% in size
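Cell growth measured by CellTiter-Glo luminescence after a minimum 48 h, 37 C compound exposure with 20 nM CPT in Tdp1-knockout DT40 cells stably expressing hTDP1, seeded 400/well; qHTS titration format.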
TDP1 inh – inhibitors of human tyrosyl-DNA phosphodiesterase TDP1. Q9NUW8. recombinant TDP1, AlphaScreen DNA substrate cleavage. Potency, µM (series often up to 130 µM), for the others: top-dose activity change, negative = inhibition, hits mostly inhibitors. 350,000 tested, 0.28% active. AID 485290; further: nearly all actives have a fitted effect of over 40% in size
Target sequence (Q9NUW8 whole entry, looked up): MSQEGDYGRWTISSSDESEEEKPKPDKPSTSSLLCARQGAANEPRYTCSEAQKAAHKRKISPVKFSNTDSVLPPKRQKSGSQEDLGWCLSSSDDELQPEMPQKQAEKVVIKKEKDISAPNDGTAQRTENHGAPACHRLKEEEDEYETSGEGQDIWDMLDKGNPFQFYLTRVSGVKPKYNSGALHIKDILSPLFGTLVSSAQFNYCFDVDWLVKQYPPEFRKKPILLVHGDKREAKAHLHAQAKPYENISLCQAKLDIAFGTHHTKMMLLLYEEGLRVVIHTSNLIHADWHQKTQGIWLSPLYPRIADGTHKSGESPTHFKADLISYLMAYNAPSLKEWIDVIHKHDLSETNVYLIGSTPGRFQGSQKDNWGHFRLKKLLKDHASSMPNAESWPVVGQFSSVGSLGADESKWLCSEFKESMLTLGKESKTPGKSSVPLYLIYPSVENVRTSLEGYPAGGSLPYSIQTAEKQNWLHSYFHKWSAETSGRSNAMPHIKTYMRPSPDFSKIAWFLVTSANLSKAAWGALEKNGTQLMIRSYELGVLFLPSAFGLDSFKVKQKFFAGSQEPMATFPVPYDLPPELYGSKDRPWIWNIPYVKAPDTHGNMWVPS
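Enzyme-compound mixtures sat 15 min at room temperature, followed by a 5 min reaction with 15 nM final substrate and 10 min with AlphaScreen beads. Recombinant human Tdp1 was used at 1 nM final.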
Gal4-VP16 FLuc – counter-screen for ROR gamma inhibitors: Gal4-VP16 reporter | Drosophila S2 Gal4-VP16 UAS-luciferase, luminescence, 20 h | Potency, µM (series often up to 53.6 µM), for the others: at the top dose activity, negative = inhibition, hits mostly inhibitors | 310,000 tested, 3.5% active;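 further: Gal4-VP16 expression switched on by copper sulfate through the metallothionein promoter; nearly all actives have a fitted effect of over 50% in size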
DT40 TDP1 no CPT – qHTS for Inhibitors of human tyrosyl-DNA phosphodiesterase 1 (TDP1): qHTS in cells in absence of CPT; Potency, µM (series often up to 46.2 µM), inactives show top-dose activity change, negative = growth inhibition, hits mostly inhibitors; 420,000 tested, 15% active; DT40 Tdp1-/- hTDP1 cells, no CPT, ATP luminescence, 48 h; AID 686978, 2013; further: nearly all actives have a fitted effect of over 55% in size
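Chicken DT40 Tdp1-/- cells complemented with human TDP1, screened without camptothecin (DMSO vehicle only), 400 cells/well. Compounds pin-transferred, cells incubated at 37 °C for at least 48 hr. Growth read as ATP-dependent luminescence (CellTiter-Glo, 30 min at RT).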
* marks the source's active call; other numbers are inactive results; ? = inconclusive; . = no result given; [ ] = dose if it differs, or a comment. The call rests on the fitted dose curve; in most records, active means well fitted curve in the direction sought with a large enough effect; inconclusive means small, poorly fitted or top-dose-only effect, or another doubt; inactive means no such curve, though single readings can be large; an effect the other way counts as inactive or inconclusive. On the % scale 0 is the no-effect control and ±100 the full control effect; potency means the concentration at half of the fitted maximal effect.

SMILES	RORgamma inh	TDP1 cell CPT	TDP1 inh	Gal4-VP16 FLuc	DT40 TDP1 no CPT
COc1ccc(C(=O)NC(=S)Nc2cccc3cc(O)ccc23)cc1OC	-32.7%	-22.7%	3.4%	-10.0%	-3.0%
Cc1[nH]n(C(N)=S)c(=O)c1N=Nc1ccc(S(=O)(=O)N2CCCCCC2)cc1	0.891µM*	?	12.4%	2.51µM*	20.6µM*
Cc1ccc(S(=O)(=O)CC#CCOC(=O)c2ccc([N+](=O)[O-])cc2)cc1	10µM*	.	1.5%	?	.
Cc1noc(C)c1NC(=O)N(C)C[C@@H]1OCc2cnnn2CCCC(=O)N([C@H](C)CO)C[C@@H]1C	.	1.3%	.	.	-1.3%
O=C(c1ccc(S(=O)(=O)N2CCOCC2)cc1)N1CCN(c2ccccn2)CC1	15.4%	-14.9%	0.0%	-7.1%	14.1%
C=C1CCC[C@]2(C)C[C@H]3OC(=O)C(CN4CCCCC4CO)[C@H]3CC12 (some centres not stated)	?	4.61µM*	.	?	11.6µM*
O=C(CN1C(=O)S/C(=C/c2cccs2)C1=O)N1CCCC1	.	-3.0%	0.1%	.	3.3%
CCOC(=O)C(=Cc1ccc(N(C)C)cc1)C(=O)c1ccccc1	.	16.4µM*	.	.	?
COc1ccc(NS(=O)(=O)c2c(C(=O)N3CCCCCC3)c(C)n(C)c2C)cc1	2.1%	?	6.7%	-0.6%	3.8%
Nc1nonc1-c1nc2ccccc2n1CC(=O)Nc1ccc(F)cc1	.	14.6µM*	.	.	9.2µM*
Cc1[nH]n(C(N)=S)c(=O)c1N=Nc1cc(-c2ccc(Br)cc2)[nH]n1	1.58µM*	3.26µM*	8.0%	-9.2%	2.91µM*
COc1cc(C2SCC(=O)N2CCc2ccc(OC)c(OC)c2)ccc1O (configuration not stated)	1.4%	3.8%	8.1%	-8.9%[10 µM]	-8.2%
CCN(CC)C(=O)CSc1nc2ccc(NC(=O)CSc3nccn3C)cc2s1	?	-29.2%	3.3%	2.9%	16.4µM*
NC(=O)Nc1cc(Cl)ccc1Cl	2.6%	2.3%	-3.8%	-0.5%	-0.1%
COc1ccc(NC(=O)CCNC(=O)c2ccc([N+](=O)[O-])cc2)cc1S(=O)(=O)N1CCOCC1	.	-11.9%	6.0%	.	-8.2%
CCOC(=O)c1ccc(NS(=O)(=O)c2ccc3c(c2)OCCO3)cc1	.	13µM*	-2.1%	.	29.1µM*
NC(=O)Cn1c(-c2nonc2N)nc2ccccc21	?	1.2%	0.0%	-23.7%	3.7%
O=C(Nc1cc(C(F)(F)F)ccc1Cl)C(Sc1cccc[n+]1[O-])c1ccccc1 (configuration not stated)	?	4.61µM*	-2.6%	-8.4%	4.61µM*
CCc1nn(CC(=O)NCCCN2CCCC2=O)c(=O)c2cc3sccc3n12	-15.7%	0.9%	3.3%	-3.5%	-0.2%
COc1ccc([C@H]2C[C@H](O)[C@@H](n3cc(-c4ccc(F)cc4)nn3)CN2Cc2cccs2)cc1	.	5.17µM*	.	.	5.17µM*
Cc1ccc(NS(=O)(=O)c2ccc3c(c2)CCO3)cc1C	.	.	0.8%	.	.
Cc1ccc(S(=O)(=O)NC(CC(=O)O)c2ccccc2)cc1 (configuration not stated)	-31.9%	-8.9%	0.0%	1.3%	-0.2%
COc1ccc(N2CCN(Cc3cc(=O)oc4ccc(Cl)cc34)CC2)cc1	-25.1%	?	7.2%	-1.9%	-11.5%
CCOc1ccccc1CNC(=O)C1CCN(c2nnc(C)c3c(C)n(-c4ccc(C)cc4)nc23)CC1	12.6µM*	5.8µM*	-0.2%	17.8µM*	13µM*
c1nc(NCCN2CCOCC2)c2cc(-c3ccc4c(c3)OCO4)ccc2n1	31.4%	?	8.9%[56.1 µM]	4.0%	?
COc1ccc(/C=C/C(=O)c2cc3c(cc2N)OCO3)cc1	-1.5%	?	11.1%	4.0%	23.1µM*
COc1ccc(-n2ncc(C(=O)NCCCN3CCCCC3)c2C2CCN(C(=O)OC(C)(C)C)CC2)cc1	.	18.4µM*	2.1%	.	18.4µM*
COc1ccccc1-c1cncnc1NCCN1CCOCC1	38.9%	7.31µM*	?	-17.5%	5.17µM*
Cc1c(C(=O)N2CCC(C)CC2)sc2ncnc(N3CCN(c4ccccc4)CC3)c12	29.3%	-5.2%	4.2%	-0.5%	-28.7%
COc1cc(CNC(C)(C)CO)ccc1OCC(=O)Nc1ccc(Br)cc1	12.0%	?	4.0%	-7.0%	?

High-throughput results deposited in PubChem by National Center for Advancing Translational Sciences (NCATS).
